# Measurements: paper PMC4336329 (PLoS ONE, 2015)
# Among all 310,000 compounds or so, about 14,000 (4.5%) showed an effect of 50% or more. The effect is printed as a negative number. What follows is part of a selection rich in strong results, with near analogues and random picks from the rest.
# Target: human ether-à-go-go-related gene (hERG) potassium channel (human, UniProt Q12809)
# Test: primary screen, population patch clamp on CHO cells stably expressing hERG; higher = less effect of the substance
# 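Note: peak tail current of the secondary pulse compared with the same well before compound.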
# Chain of human ether-à-go-go-related gene (hERG) potassium channel (Q12809 whole entry, looked up): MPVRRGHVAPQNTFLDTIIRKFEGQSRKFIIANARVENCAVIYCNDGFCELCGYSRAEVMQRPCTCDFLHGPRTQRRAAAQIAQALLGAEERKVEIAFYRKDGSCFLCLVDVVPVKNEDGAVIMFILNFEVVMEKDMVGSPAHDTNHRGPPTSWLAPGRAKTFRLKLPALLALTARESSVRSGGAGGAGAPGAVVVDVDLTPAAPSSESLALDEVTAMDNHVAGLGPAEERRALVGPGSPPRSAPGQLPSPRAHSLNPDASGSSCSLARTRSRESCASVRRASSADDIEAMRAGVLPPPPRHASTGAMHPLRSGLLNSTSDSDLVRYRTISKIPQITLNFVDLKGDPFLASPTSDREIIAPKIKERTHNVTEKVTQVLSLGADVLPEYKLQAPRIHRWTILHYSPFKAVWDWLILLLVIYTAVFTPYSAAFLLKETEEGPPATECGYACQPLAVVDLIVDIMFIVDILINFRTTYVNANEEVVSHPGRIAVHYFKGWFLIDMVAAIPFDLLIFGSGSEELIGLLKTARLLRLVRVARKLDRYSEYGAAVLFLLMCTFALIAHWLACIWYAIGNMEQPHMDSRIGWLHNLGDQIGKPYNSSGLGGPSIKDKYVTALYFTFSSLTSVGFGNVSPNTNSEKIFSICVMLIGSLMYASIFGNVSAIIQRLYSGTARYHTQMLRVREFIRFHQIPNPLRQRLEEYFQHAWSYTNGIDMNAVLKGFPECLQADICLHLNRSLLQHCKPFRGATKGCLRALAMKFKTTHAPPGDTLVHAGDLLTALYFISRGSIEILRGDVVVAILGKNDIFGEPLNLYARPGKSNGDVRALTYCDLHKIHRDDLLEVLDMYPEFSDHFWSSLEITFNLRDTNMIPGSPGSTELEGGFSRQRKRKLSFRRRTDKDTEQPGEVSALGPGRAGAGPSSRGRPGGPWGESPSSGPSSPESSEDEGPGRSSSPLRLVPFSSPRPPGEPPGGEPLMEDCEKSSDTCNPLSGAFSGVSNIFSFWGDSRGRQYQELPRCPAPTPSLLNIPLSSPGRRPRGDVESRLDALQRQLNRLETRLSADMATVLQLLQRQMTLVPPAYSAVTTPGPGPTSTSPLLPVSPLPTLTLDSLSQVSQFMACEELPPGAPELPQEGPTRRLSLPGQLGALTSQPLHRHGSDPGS
row,Compound,"hERG current change (%, negative = inhibition) at 10uM [%]"
1,Br.CCCCCCCn1c(=N)n(CC(=O)c2ccco2)c2ccccc21,-70.6
2,CCOC(=O)c1ccc(NC(=O)CSc2nc(=O)n(CCN3CCOCC3)c3c2CCC3)cc1,-32
3,CCC1(CCCC(=O)c2ccc(F)cc2)C(=O)NC(=S)NC1=O,-3.66
4,O=C(Nc1cccc(-n2cccn2)c1)C1CCCN(Cc2ccccc2F)C1 (stereo not drawn),-30.4
5,Cc1cc(C)c(S(=O)(=O)NCc2ccc3c(c2)OCO3)cc1C,-6.86
6,CCOC(=O)N1CCN(C(=O)c2cccn3c(=O)c4sccc4nc23)CC1,-35.9
7,NC(=O)c1ccsc1NC(=O)CS(=O)(=O)c1ccc(F)cc1,-68.2
8,Cc1nc(Nc2nc3c(c(=O)[nH]2)CCC3)nc2ccccc12,-10.2
9,CCOC(=O)c1cccc(NC(=O)/C=C/c2cccc([N+](=O)[O-])c2)c1,-15.4
10,CCCCC(=O)Nc1ccc(C(=O)Nc2ccc(OC)cc2[N+](=O)[O-])cc1,-8.04
11,O=C(O)/C=C/c1ccc(O)c(O)c1,13.1
12,CN1CCN(S(=O)(=O)c2cccc(C(=O)Nc3sccc3C(N)=O)c2)CC1,-75.4
13,O=C(CN(Cc1ccc(F)cc1)C(=O)CCC(=O)Nc1ccccn1)NCCc1ccccc1,-15.7
14,CCOc1cccc(C(=O)NC(=S)Nc2ccc(N3CCCC3)cc2)c1,10.8
15,CC(C)(C)C1CCC(=NNC(=O)CN(c2ccccc2)S(=O)(=O)c2ccccc2[N+](=O)[O-])CC1 (stereo not drawn),6.69
16,COc1ccc(CN2CCC(C(=O)c3ccc(Cl)cc3)CC2)cc1,-78.7
17,CCOc1ccc(N/C=C/C(=O)c2ccc(OC)cc2)c([N+](=O)[O-])c1,24.5
18,CC(C)(C)NCc1cc(Br)ccc1OCc1cccs1.Cl,-52.5
19,O=C(CCl)NCCN1C(=O)S/C(=C\c2cccnc2)C1=O,26.1
20,Cc1cc(Br)ccc1NC(=O)CN(C)C(=O)c1ccc(-n2cncn2)c([N+](=O)[O-])c1,-64.4
21,CCOc1ccc(S(=O)(=O)N2CCCCC2)cc1NC(=O)c1c(CC)noc1C,11.8
22,CCOc1ccc2nc(N3CCCC(C(=O)NCC4CCCO4)C3)sc2c1 (stereo not drawn),-19.1
23,CCN(CC)c1ccc(NC(=O)CN2CCN(CC(=O)Nc3ccccc3F)CC2)cc1,-64.9
24,O=C(O)CSc1ncnc2sc(-c3ccccc3)cc12,23.6

row,Compound,"hERG current change (%, negative = inhibition) at 10uM [%]"
1,COC(=O)COc1ccc2cccc(-n3cnnn3)c2c1,12.5
2,Cn1ncc2c(N3CCCCC3)nc(NCCCO)nc21,11.9
3,CCOC(=O)[C@H]1[C@H]2COc3cc(OC)ccc3[C@@H]2N2C(=O)c3cc(OC)c(OC)cc3NC(=O)[C@@]12C,-2.44
4,O=C(Nc1cccc(F)c1)Nc1ccc(Cl)cn1,7.51
5,CCc1ccc(NC(=O)CSc2nc(=O)n(CCN(C)C)c3c2CCCC3)cc1,-24.2
6,O=C(Cc1cccs1)NCc1cccc(F)c1,14.4
7,Nc1c2c(nc3ccccc13)CSCC2,-57.3
8,O=C(COc1ccccc1)Nc1ccccc1C(=O)NCc1ccco1,-6.63
9,CCN(CC)c1ccc2c(c1)oc(=O)c1c(Cl)cc(=O)oc12,14.8
10,C=CCN1C(=O)c2ccc(C(=O)OCC(=O)N3CCN(c4ccccc4)CC3)cc2C1=O,7.02
11,Cc1ccc(/C=C/C(=O)Nc2nnc(SCc3ccc(C#N)cc3)s2)o1,-11
12,COc1ccc(C(=O)CSc2nnc(-c3cccnc3)n2Cc2ccco2)cc1,-42.9
13,COC(=O)[C@@]1(Cc2ccccc2)C=C[C@@H](C)N1C(C)=O,2.06
14,CCN(CCn1cccn1)C(=O)c1cc(COc2ccc(F)cc2Cl)on1,-15.4
15,COCCCNC(=O)C1CCN(S(=O)(=O)N(CC(C)C)CC(C)C)CC1,13.4
16,CN(Cc1ccccc1)C(=O)c1ccc(NC(=O)C2=CSCCO2)cc1,-0.926
17,COc1ccccc1CN(Cc1cccnc1)S(=O)(=O)c1ccc(-n2cnnn2)c(OC)c1,-63
18,CCc1cc(C(=O)c2ccc(OC)cc2)c(NC(=O)CN2CCN(C)CC2)s1,-71.3
19,COc1ccc(C2c3ccc4ccccc4c3Oc3ncn(CCN4CCOCC4)c(=N)c32)cc1OC (stereo not drawn),-53.4
20,Cc1nc2ccccc2c(=O)n1/N=C/c1ccc(O)cc1,10.9
21,CC(Oc1ccc(Br)cc1)C(=O)NC1CCN(Cc2ccccc2)CC1 (stereo not drawn),-80.4
22,Cc1[nH][nH]c(=O)c1C(c1ccc(O)c([N+](=O)[O-])c1)c1c(C)[nH][nH]c1=O,18.8
23,COC(=O)c1ccc(/C=N/N2CCN(Cc3ccccc3Cl)CC2)cc1,5.88
24,Cc1ccccc1N1CCN(CCCN2C(=O)C3CCCCN3C2=O)CC1 (stereo not drawn),-9.54

row,Compound,"hERG current change (%, negative = inhibition) at 10uM [%]"
1,COc1cccc(CN2CC(C(=O)NCCCc3ccc(C)cc3)CCC2=O)c1 (stereo not drawn),-28.4
2,CCCN1Cc2cccc(C(=O)Nc3ccc(CC)cc3)c2C1=O,8.1
3,CC(=O)c1c(C)[nH]c(C(=O)OCn2nnc3ccccc3c2=O)c1C,9.87
4,COc1cc(/C=N/NC(=O)c2ccccn2)ccc1OC(=O)c1ccc(Br)cc1,1.06
5,CCN1CC(CN(C)Cc2cn(-c3ccc(C)cc3)nc2-c2ccc(F)cc2)CC1=O (stereo not drawn),-35.1
6,Cc1nc2ncnn2c(N2CCN(C(c3ccccc3)c3ccccc3)CC2)c1C,-47.7
7,COc1ccc(N2CCN(C(=O)c3oc4ccccc4c3NC(=O)CCc3cc(OC)no3)CC2)cc1,-10.4
8,O=C(CN1CCN(Cc2ccccc2)C1=O)NCCCN1CCOCC1,5.12
9,Cc1ccc(S(=O)(=O)N(C)C)cc1NC(=O)COC(=O)c1ccc2c(c1)NC(=O)CS2,-32.5
10,Cc1cccc(Oc2ccccc2NC(=O)CN2C(=O)NC3(CCCC3)C2=O)c1,-6.76
11,O=C(Nc1cccc2ncccc12)c1cccc(F)c1,-11.1
12,COc1cc(/C=C/C(=O)OCC(=O)NCc2ccco2)ccc1OC(F)F,6.87
13,O=C1c2ccccc2C(=O)N1n1c(=O)[nH]c2ccccc2c1=O,14.9
14,CN(CC(=O)Nc1ccc(Cl)cc1)CC(=O)Nc1cccc2ccccc12,-2.26
15,Cc1cccc(-n2cc(CNCCN3CCOC3=O)c(-c3cccc(F)c3)n2)c1,-16.4
16,CCCOc1ccc(N2C(=O)CC(NCCc3ccc(S(N)(=O)=O)cc3)C2=O)cc1 (stereo not drawn),-5.4
17,COc1ccccc1NC(=O)C1CCOC1=O (stereo not drawn),15.4
18,S=c1[nH]nc(-c2ccncc2)n1/N=C/C=C/c1ccccc1,8.71
19,CC(=O)N1CCN(Cc2nc3cc(NC(=O)c4ccccc4Cl)ccc3n2C)CC1,-20.8
20,COc1ccc(C(=O)Nc2cc(C(=O)O)cc(C(=O)O)c2)cc1Cl,19.5
21,CN(CCc1ccccc1)c1ccc([N+](=O)[O-])cn1,2.08
22,COc1ccccc1CNC(=O)C1CCN(Cc2nc(-c3cccc(Cl)c3)oc2C)CC1,-78
23,CCOCCCNCc1cc(Br)ccc1OCC.Cl,-55.5
24,O=c1c2ccccc2cnn1Cc1n[nH]c(=S)n1-c1ccc(Cl)cc1,14.5

row,Compound,"hERG current change (%, negative = inhibition) at 10uM [%]"
1,COc1ccc(OC)c(CN2CCC(Cc3ccccc3)CC2)c1.O=C(O)C(=O)O,-69.4
2,COc1ccccc1C(=O)NNc1ncc(C)s1.Cl,-0.745
3,CCCN(Cc1nnc(-c2ccccc2Cl)o1)C(=O)c1cc([N+](=O)[O-])cc([N+](=O)[O-])c1,-55.1
4,O=C(N/N=C/c1ccc[nH]1)c1ccncc1,20.2
5,Cc1cc(-n2nc3ccccc3n2)c(O)c([N+](=O)[O-])c1,6.11
6,O=S(=O)(Nc1ccc(S(=O)(=O)N2CCCC2)cc1)c1ccccc1Br,3.27
7,CCN(CC)S(=O)(=O)c1ccc2c(c1)oc(=O)n2CC(=O)N(C)C1CCCCC1,-11.9
8,O=C(NCCCNC(=O)c1cnccn1)c1ccc(Cl)c(Cl)c1,-15.6
9,CC(=O)C12CCCCC1CC1C3CC(C)C4(O)CC(=O)CCC4(C)C3CCC12C (stereo not drawn),21.8
10,CCCCC(=O)NC(=S)Nc1ccc(NC(=O)C(C)C)c(OC)c1,21.2
11,O=c1c2ccccc2nc(/C=C/c2ccccc2)n1CCCO,-8.23
12,O=C(NC1CCCCC1)C(c1ccc2ncccc2c1)N(Cc1cccs1)C(=O)c1cccs1 (stereo not drawn),-51.3
13,O=C(O)C(=O)O.c1ccc2c(OCCCN3CCCCCC3)cccc2c1,-65.8
14,Cc1ccc(-n2cc(CN3CCCN(C=O)CC3)c(-c3ccc(F)cc3)n2)cc1,-18.7
15,CCN(CC)c1nc(Nc2ccccc2)nc(Oc2ccc(=O)[nH]n2)n1,-14.2
16,COc1ccccc1N1CCN(S(=O)(=O)c2cn(C)nc2C)CC1,-2.6
17,O=C(NCCn1ccc2ccccc21)c1cccc([N+](=O)[O-])c1,-16.9
18,CC(C)=C1C2CCC1C(C(=O)Nc1sc(C)c(-c3ccc(C(C)C)cc3)c1C(N)=O)C2C(=O)O (stereo not drawn),-22.5
19,O=C(NN1CCOCC1)c1sc2cccc(F)c2c1Cl,9.93
20,CSc1n[nH]c(NCc2cccs2)n1,8.8
21,COc1cccc(CN2CCN(Cc3nc4c(s3)CCCC4)CC2CCO)c1 (stereo not drawn),-48.5
